Only some compounds are listed: those with a hit (about 1.6% of all), similar ones and a draw of the others.
p53ts 32C tox = p53ts cell cytotoxicity, permissive temperature | H1299-p53A138V at 32C, ATP luminescence viability, 24 h | Potency, µM (series often up to 46.1 µM), most hits filed as cytotoxic | AID 924 | 130,000 compounds, 0.93% hits; further: nearly all actives have a fitted effect of over 55% in size
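ATP-content luminescence (ATPlite) read-out after 24 h compound exposure at 32C in H1299-p53A138V cells (600/well). Tested up to 46 uM. Normalized to DMSO (0%) and 100 uM tamoxifen (100% killing); Hill-fit AC50.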
Peg3 imprint = induces erasure of genomic imprints in mouse ES cells; mouse ES Peg3-LacZ reporter, beta-gal luminescence, 40 h; 110,000 compounds, 0.02% hits; AID 1948; Potency, µM (doses to about 60.7 µM), most hits filed as activators
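Readout: BetaGlo luminescence (5 min, room temp) for LacZ from the normally silent maternal Peg3 allele in female Peg3LacZ-Neo ES cells. Cells 300/well, 40 h, 37C, 5% CO2. Data normalized per plate to negative controls.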
p53ts 39C kill = cytotoxicity in p53ts cells at nonpermissive temperature | Potency, µM (highest dose often 46.1 µM), actives largely listed as cytotoxic | 130,000 compounds, 1.5% hits | H1299-p53A138V viability at 39C, ATP luminescence, 24 h; further: nearly all actives have a fitted effect of over 55% in size
IkB sig inh = inhibitors of IkB signaling in ABC-DLBCL cells. 110,000 compounds, 0.04% hits. Potency, µM (doses to about 57.1 µM). ABC-DLBCL IkBa-CBG/CBR dual luciferase ratio, 4 h; response scale: scaled: untreated 0%, proteasome inhibitor 100%. AID 445; active means well fitted curve in the direction sought with a large enough effect in the signal ratio, not every such curve was filed as active; inconclusive means small, poorly fitted or top-dose-only effect, or a change in a side signal; the % refers to the signal ratio;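 further: the direction sought is a rising ratio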
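In this assay, an IκBα–CBG68 fusion accumulates when IKK-driven degradation is blocked; native CBR normalizes for cell number. OCI-Ly3 cells were treated 4 h with compound and doxycycline, then green and red light read after Chroma-Glo addition.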
Numbers stand for hits; n = inactive; u = inconclusive; x = not tested or not shown; ! = repeats disagree; [ ] = dose if it differs, or a comment. Unless noted, the call rests on the fitted dose curve; in most records, active means well fitted curve in the direction sought with a large enough effect; inconclusive means small, poorly fitted or top-dose-only effect, or another doubt; inactive means no such curve, though single readings can be large; an effect the other way counts as inactive or inconclusive.

SMILES	p53ts 32C tox	Peg3 imprint	p53ts 39C kill	IkB sig inh
CN1CCN(C(c2cccnc2)c2ccc3cccnc3c2O)CC1 (stereo not drawn)	n	n	12.6µM	u
O=C(O)CC[C@]1(C(=O)O)CCC(=O)c2ccccc21	n[9.22 µM]	n[10.9 µM]	n[9.22 µM]	n[11.4 µM]
COc1ccc(-n2c(=O)c3ccccc3n(Cc3ccccc3C)c2=O)c(OC)c1	n	n[10.9 µM]	n	u
Cc1ccc(C)c(Nc2nn3c(=O)c4ccc(C(=O)NCCc5ccccc5)cc4nc3s2)c1	n	n[10.9 µM]	3.2µM	u
Cc1ccc2nc(-c3cccc(NC(=O)CSc4ccc(Cl)cc4)c3)oc2c1	13µM	n[10.9 µM]	n	n
c1ccc(N2CCN(c3nc4cc5c(cc4s3)OCO5)CC2)cc1	n	n	n	n
COc1cccc2cc(C(=O)Nc3ccc(CC(=O)O)cc3)c(=O)oc12	5µM	n[10.9 µM]	7.9µM	u
Fc1ccc(-c2cc3nc4c(c(N5CCOCC5)n3n2)CCCC4)cc1	n	n	n	n
Cc1ccc(NS(=O)(=O)c2cc(C(=O)O)ccc2Cl)cc1C	n	x	n	x
CC(=O)Nc1ccc(S(=O)(=O)Nc2cccc(-c3ccc(N4CCC(C)CC4)nn3)c2)cc1	2.51µM	n[10.9 µM]	3.55µM	u
CCCCN(CC)C(=O)C1CCCN(c2ncnc3c2nc2n3CCCCC2)C1 (stereo not drawn)	n	x	x	x
Cc1ccc(C)c(NC(=O)CSc2nnc3[nH]c(=O)cc(-c4ccccc4)n23)c1	u	n[10.9 µM]	1.26µM	u
Cc1ccc2nc(-c3ccccc3)cn2c1	0.5µM	n	0.63µM	u
CCc1ccc2oc(-c3cc(N)ccc3O)nc2c1	13µM	n	13µM	u
Cc1nc2ccccc2n1CCc1nc2c3ccccc3nc(SCC(=O)Nc3ccc(C(C)C)cc3)n2n1	u	n[10.9 µM]	10µM	n
COc1ccc2nc(C)cc(Nc3ccc(Cl)c(Cl)c3)c2c1	u	n[10.9 µM]	13µM	u
CC(C)(C)c1ccc(OCC(=O)NCC2(N3CCOCC3)CCCCC2)cc1	u	n[10.9 µM]	16µM	u
CC(C)Sc1ncc(Cl)c(C(=O)Nc2nnc(C(C)C)s2)n1	n	n[10.9 µM]	n	u
CC1=NCC[N@@+]1(CCc1ccccc1)Cc1ccccc1	n[9.22 µM]	n[10.9 µM]	n[9.22 µM]	n[11.4 µM]
COc1ccccc1C(=O)Nc1ccc2c(c1)nc(CCNC(C)=O)n2C	12.6µM	n	12.6µM	n
O=c1/c(=C/c2ccccn2)sc2nc3ccccc3n12	10µM	n	u	u
CC(C)c1ccc2oc(-c3cc(N)ccc3O)nc2c1	13µM	n	16µM	u
Cc1[nH]c2ccccc2c1C(c1ccccc1)c1ccc(Cl)s1 (stereo not drawn)	u	n[10.9 µM]	12.6µM	u
COc1ccc(C(=O)Oc2c(CN3CCOCC3)cc(Cl)c3cccnc23)cc1	n	n	u	n
COc1cccc(NC(=O)c2oc3ccccc3c2NC(=O)c2ccc(OC(C)C)cc2)c1	u	n[10.9 µM]	10µM	n
SMILES	p53ts 32C tox	Peg3 imprint	p53ts 39C kill	IkB sig inh
COC(=O)[C@@]1(Cc2ccc(OC)cc2)[C@@H]2C(=CC(=O)[C@H]2CC(=O)C(=O)N(C)C)CN1C(=O)c1ccccc1	n	n	n	x
CCOc1ccc(C(=O)c2cn(CC(=O)Nc3cc(OC)cc(OC)c3)c3ccc(F)cc3c2=O)cc1	n	n[10.9 µM]	n	u
CCOc1cccc(-c2nc3ccccc3c(=O)o2)c1	10µM	n[10.9 µM]	10µM	u
O=C(Nc1ccc2c(c1)OCCO2)c1cccnc1	u	n	n	n
CCC(=O)Nc1cccc(NC(=O)c2cc3ccccc3o2)c1	10µM	n	13µM	u
COc1ccc(Nc2cc(C(=O)NCCCN(C)C3CCCCC3)c3ccccc3n2)cc1	n	n[10.9 µM]	13µM	n
COCCn1c(=O)c(CCc2ccccc2)nc2cnc(OCc3ccccc3)nc21	n	n	n	n[11.4 µM]
NC(=[SH+])N=N/C=C1/C=CC=CN1.O=S(=O)(O)O.[Fe]	x	n[10.9 µM]	x	x
O=S1(=O)Nc2c(ccc3cccnc23)-c2ccccc21	n	n	n	0.79µM
COc1cccc(NC(=O)c2oc3ccccc3c2NC(=O)c2ccc3c(c2)OCO3)c1	10µM	n	10µM	n
O=C(Oc1ccccc1)n1c(=O)oc2ccc(Cl)cc21	n	x	n	x
COC(=O)c1ccc(Cn2c(SCc3cccc(C)c3)nc3ccncc32)cc1	25µM	n[10.9 µM]	u	n
NC(=O)CSc1ncc2c(n1)-c1ccccc1N(Cc1ccc(Cl)cc1)S2(=O)=O	n	n[10.9 µM]	n	n
CC(/C=C/c1cccc(Oc2ccc(F)cc2)c1)N(O)C(N)=O (stereo not drawn)	x	n	x	x
COc1ccc(NC(=O)c2ccco2)cc1NC(=O)COc1ccc(Cl)c(C)c1	u	n[10.9 µM]	10µM	n
CCCN1C(=O)c2ccccc2NC1c1cc(OC)c(OC)c(OC)c1 (stereo not drawn)	u	x	n	x
O=C1c2ccccc2-c2onc3ccc(NCCCn4ccnc4)c1c23	n	n	u	n
CCOC(=O)c1ccc(N=c2sc(C(=O)OC)cc(=O)n2CCCN2CCOCC2)cc1	n	n	n	u
COc1ccc(CC(=O)N2CCN(c3ccccn3)CC2)cc1	n	n	n	n
CCCCN1C(=O)C(O)(CC(=O)c2ccc(C(C)(C)C)cc2)c2ccccc21 (stereo not drawn)	u	n[10.9 µM]	12.6µM	u
FC(F)(F)c1cc(-c2ccco2)nc(NCc2ccco2)n1	n	n	n	n
NCCCCCCNS(=O)(=O)c1cccc2c(Cl)cccc12	n	u	31.6µM	u
Cn1c(=O)c(-c2ccc(F)cc2)nc2cnc(OCc3ccccc3)nc21	n	u	n	n[11.4 µM]
CCOC(=O)c1c(NC(=O)c2cc3nc(-c4ccc(OC)cc4)cc(C(F)(F)F)n3n2)sc(C)c1C	n	n[10.9 µM]	n	n
O=C(Nc1ccc(Cl)cc1F)c1oc(=O)c2ccccc2c1-c1ccccc1	n	n[10.9 µM]	n	n
SMILES	p53ts 32C tox	Peg3 imprint	p53ts 39C kill	IkB sig inh
COc1ccc(N2CCN(C(=O)c3cc(-c4ccc(C)c(F)c4)on3)CC2)cc1	n	n[10.9 µM]	n	u
CCOC(=O)c1cc(OC(=O)c2cc(Cl)ccc2OC)n(-c2ccccc2)n1	n	n[10.9 µM]	n	n
O=C(c1ccncc1)N1CCN(C(=O)c2cccc3ccccc23)CC1	n	n	n	n
CC(CCc1nc2ccccc2s1)(c1ccc(O)cc1)c1ccc(O)cc1	n[9.22 µM]	n[10.9 µM]	n[9.22 µM]	n[11.4 µM]
CS(=O)(=O)c1nc(-c2cccs2)cc(C(F)(F)F)n1	u	n	u	u
CCSc1ncc(Cl)c(C(=O)N2CCN(c3ccc(OC)cc3)CC2)n1	n	n[10.9 µM]	n	u
COc1ccc(OC)c(-c2cc(C(=O)Nc3cnn(Cc4ccc(Cl)cc4Cl)c3)no2)c1	u	n[10.9 µM]	4µM	u
CCc1ccc(C2CC(=O)c3c([nH]c(C(=O)OCCOc4ccccc4)c3C)C2)cc1 (stereo not drawn)	u	n[10.9 µM]	12.6µM	n

Source: PubChem
